# Inconclusive results are not listed. Where a call stands in place of a potency, no number is given. Active and inactive are the calls of the source. Calls follow the shape of the full dose curve.
# Test: Cytotoxicity counterscreen for inhibitors of SARS-CoV-2 cell entry (AID 1645845); also: nearly all actives have a fitted effect of over 50% in size
# Settings: cell viability (SARS-CoV-2 entry assay cells); series mostly up to 57.1 µM
# In short: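 ATP-content luminescence (ATPLite 1step, 15 min RT) read after 48 h compound exposure of Expi293F cells stably expressing human ACE2; normalized to cells-only wells and media-only wells.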
row,Compound,Potency
1,O=C(O)COc1ccccc1,inactive
2,CC1=C(C/C=C(\C)CCC[C@H](C)CCC[C@H](C)CCCC(C)C)C(=O)c2ccccc2C1=O,inactive
3,COC1=C[C@@H]2[C@@H]3Cc4ccc(OC)c(O)c4[C@]2(CCN3C)CC1=O,inactive
4,COC(=O)[C@@H](N)CCCN=C(N)N[N+](=O)[O-],inactive
5,O=S(=O)(F)Cc1ccccc1,inactive
6,O=C(NCC1CCOCC1)c1cnc(Nc2ccc(Cl)cc2Cl)nc1C(F)(F)F,inactive
7,Cc1cc(O)ccc1Cl,inactive
8,CC[N+]1(CCOC(=O)C(O)(c2ccccc2)c2ccccc2)CCCCC1,inactive
9,CCCC[N+]1(C)[C@H]2CC(OC(=O)[C@H](CO)c3ccccc3)C[C@H]1[C@H]1O[C@H]12 (some centres not stated),inactive
10,c1ccc2c(CN3CCNCC3)cccc2c1,inactive
11,COc1ccc(N(C(=O)Oc2c(C)cccc2C)c2ccnc(Nc3ccc(N4CCN(C)CC4)cc3)n2)c(OC)c1,inactive
12,CN(C)NC(=O)CCC(=O)O,inactive
13,O=C(Oc1ccc([N+](=O)[O-])cc1)N1CCC(C(O)(c2ccc3c(c2)OCO3)c2ccc3c(c2)OCO3)CC1,inactive
14,C[C@]12CC[C@@H]3[C@@H](CCC4=CC(=O)CC[C@@H]43)[C@@H]1CC[C@@H]2OC(=O)CCc1ccccc1,inactive
15,O=c1[nH]c(-c2ccc(C(F)(F)F)cc2)nc2c1CSCC2,inactive
16,CC(=O)Nc1ccc(OC[C@](C)(O)C(=O)Nc2ccc([N+](=O)[O-])c(C(F)(F)F)c2)cc1,inactive
17,CC(=O)c1c(C)c2cnc(Nc3ccc(N4CCNCC4)cn3)nc2n(C2CCCC2)c1=O,inactive

# — PubChem BioAssay (NCATS)
